Measurements taken from PubChem BioAssay (NCI).
The panel holds about 83,000 compounds, 20% with a hit somewhere; the sample as a whole holds those more often.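 The test compound was applied at a single concentration to cells in 96-well plates for 48 hours, and percent growth was recorded.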 Values without a mark were called inactive. Calls of active or inactive are those of the source. The calls were made as follows: active = growth percent below 10; inactive = the rest.

Key:
Experiment in all cases: NCI-60 one-dose screen, 48 h (100 = growth as untreated, 0 = no growth, -100 = all killed)
Details in all cases: 10 µM unless noted
NCI-H23 lung = system: NCI-H23 lung
NCI-H226 lung = system: NCI-H226 lung
NCI-H322M lung = system: NCI-H322M lung
HOP-62 NSCLC = system: HOP-62 NSCLC
NCI-H460 lung = system: NCI-H460 lung
HOP-92 NSCLC = system: HOP-92 NSCLC
NCI-H522 lung = system: NCI-H522 lung
A549/ATCC NSCLC = system: A549/ATCC NSCLC
786-0 renal = system: 786-0 renal
COLO 205 colon = system: COLO 205 colon
DU-145 prostate = system: DU-145 prostate
K-562 leukemia = system: K-562 leukemia
MALME-3M melanoma = system: MALME-3M melanoma
MDA-MB-231 breast = system: MDA-MB-231 breast
SF-268 CNS = system: SF-268 CNS
SF-295 CNS = system: SF-295 CNS
SF-539 CNS = system: SF-539 CNS
UACC-257 melanoma = system: UACC-257 melanoma
M14 melanoma = system: M14 melanoma

Row | SMILES | growth (NCI-H23 lung) | growth (NCI-H226 lung) | growth (NCI-H322M lung) [%] | growth (HOP-62 NSCLC) | growth (NCI-H460 lung) | growth (HOP-92 NSCLC) | growth (NCI-H522 lung) | growth (A549/ATCC NSCLC) | growth (786-0 renal) | growth (COLO 205 colon) | growth (DU-145 prostate) | growth (K-562 leukemia) | growth (MALME-3M melanoma) | growth (MDA-MB-231 breast) | growth (SF-268 CNS) | growth (SF-295 CNS) | growth (SF-539 CNS) | growth (UACC-257 melanoma) | growth (M14 melanoma)
1 | COc1cc(CNC(=O)CCCCC[P+](c2ccccc2)(c2ccccc2)c2ccccc2)c(OC)c2c1OCO2 | 66.9% | 88.3% | 96.8 | 90.1% | 78.6% | 23.5% | 52.9% | 87.8% | 96.3% | 45.8% | 81.1% | 20.8% | 55.5% | 72.8% | 66.9% | 87.2% | 73.1% | 21.2% | 76.2%
2 | CC(=O)c1c(C)[nH]c(-c2nc3ccc(N4CCN(C)CC4)cc3[nH]2)c1-c1ccccc1 | 53% | 55.2% | 41.6 | 33.3% | 52.3% | 29.8% | 25.4% | 38.1% | 85.9% | 16.1% | 59.7% | 24.7% | 23.7% | 32% | 53.6% | 38.1% | 24.9% | 48.4% | 94.7%
3 | Clc1ccc(C2CC(c3cccc(Nc4ccncc4)c3)=NN2c2ccc(Cl)cc2)cc1 (configuration not stated) | 47.7% | 91.9% | 54.9 | -44.4% (active) | -81% (active) | 46.3% | -44% (active) | 9.48% (active) | -71.7% (active) | -61.5% (active) | 17.6% | -1.93% (active) | -64.4% (active) | 19% | 60.2% | -79.2% (active) | 71.2% | 64.7% | -80.1% (active)
4 | COc1ccc(C(=O)c2cc3c(N)c(C(=O)Nc4cccc(Cl)c4C)sc3nc2C)cc1 | 29.3% | 44% | 52.6 | 29.1% | 6.21% (active) | 27.7% | -8.11% (active) | 13.2% | 29% | -26.2% (active) | 9.62% (active) | 2.9% (active) | 54.5% | 15% | 18.4% | 26.5% | -10.2% (active) | 57.6% | 5.63% (active)
5 | S=c1[nH]cccc1-c1nnc2n1Nc1nc3ccc(Cl)cc3cc1CS2 | 92% | 94.9% | 103 | 108% | 102% | 107% | 82.6% | 107% | 98.8% | 122% | 117% | 97.5% | 110% | 89.9% | 101% | 98.5% | 97.7% | 102% | 98.6%
6 | Cn1c(COC(=O)N2CCCCC2)nc2c(N3CCOCC3)nc(-c3ccccc3)nc21 | -75.9% (active) | -60.8% (active) | 37.4 | -31.3% (active) | -55.9% (active) | -64.7% (active) | -53.2% (active) | -39.7% (active) | -75.1% (active) | -60.2% (active) | -87% (active) | 3.43% (active) | -85.2% (active) | -71.6% (active) | -78.5% (active) | 21.6% | -91.9% (active) | -76.3% (active) | -59.8% (active)
7 | COc1cc(/C=N/NC(=O)c2ccccc2Nc2cccc(C(F)(F)F)c2)ccc1O | 91.5% | 88.3% | 103 | 93.4% | 100% | 67.6% | 81.9% | 100% | 75.7% | 106% | 89.7% | 77.9% | 106% | 71.6% | 81.5% | 93.5% | 105% | 23.8% | 73.9%
8 | COc1cc(C2CC(c3cccc(Nc4ccncc4)c3)=NN2c2ccc(Cl)cc2)cc(OC)c1OC (configuration not stated) | 79.9% | 84.3% | 65.1 | -44.4% (active) | -73.8% (active) | 25.1% | -46.1% (active) | 26.1% | 104% | -63.1% (active) | -17.5% (active) | -0.526% (active) | -85.2% (active) | 24.8% | 44.5% | -55.1% (active) | 68.3% | -6.07% (active) | 101%
